Laboratory results: PubChem BioAssay AID1851 (National Center for Advancing Translational Sciences (NCATS), 2009)
About 2,600 (16%) of roughly 16,000 compounds were called active. Roughly 20% stayed inconclusive and do not appear here. Calls come from the whole dose curve; as a rule, active = well fitted curve in the direction sought with a large enough effect; inconclusive = small, poorly fitted or top-dose-only effect, or effect the other way; inactive = no such curve, though single readings can be large or run the other way. The list is a sample of the results.

target: Cytochrome P450 2D6 (Homo sapiens) (UniProt P10635); experiment: Cytochrome panel assay with activity outcomes; conditions: recombinant CYP, pro-luciferin dealkylation, luminescence, p450-cyp2d6; series mostly up to 57.1 µM
Sequence (P10635 whole entry, looked up): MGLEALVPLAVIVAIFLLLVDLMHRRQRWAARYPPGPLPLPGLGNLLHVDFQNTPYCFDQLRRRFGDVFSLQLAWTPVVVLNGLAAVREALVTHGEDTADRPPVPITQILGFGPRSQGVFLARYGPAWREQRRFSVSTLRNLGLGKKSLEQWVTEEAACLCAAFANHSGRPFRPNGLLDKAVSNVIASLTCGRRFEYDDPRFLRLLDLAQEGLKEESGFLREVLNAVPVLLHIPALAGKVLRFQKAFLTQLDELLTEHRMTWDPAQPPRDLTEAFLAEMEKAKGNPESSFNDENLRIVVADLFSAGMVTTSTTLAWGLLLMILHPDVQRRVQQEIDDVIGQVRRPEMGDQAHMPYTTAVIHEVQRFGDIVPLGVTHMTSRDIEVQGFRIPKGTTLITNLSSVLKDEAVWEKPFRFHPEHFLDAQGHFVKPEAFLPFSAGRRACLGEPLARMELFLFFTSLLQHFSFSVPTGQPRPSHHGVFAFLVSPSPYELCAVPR
% is set by controls: 0 for no effect and ±100 for the full control effect.

| SMILES | AC50 | activity, negative = inhibition |
| --- | --- | --- |
| CCOc1cc(/C=N/NC(=O)COc2cccc(C)c2)ccc1OC(=O)c1cccs1 | inactive | – |
| CN(C)C(=O)c1ccc(-c2ccc3ncnc(N4CCC(C(=O)O)CC4)c3c2)cc1 | inactive | – |
| COc1ccc(N2C(=O)NC(NC(=O)c3ccncc3)(C(F)(F)F)C2=O)cc1 (configuration not stated) | inactive | – |
| COc1ccc(NC(=O)c2cc(-c3ccccc3Cl)no2)cc1 | inactive | – |
| O=C(O)c1ccc(C(=O)c2ccccc2C(=O)O)cc1C(=O)O | – | 8.1% [at 11.4 µM] (inactive) |
| CNc1nc(-c2ccc(N(C)C)cc2)nc2ccccc12 | 12.6 µM (active) | – |
| Cc1cnc(CNc2ncnc3ccc(-c4cccc(C#N)c4)cc23)cn1 | inactive | – |
| COCCn1c(=O)c(-c2cc(F)cc(F)c2)nc2cnc(N3CCNCC3)nc21 | inactive | – |
| Cc1ccc(-n2ncc(N(C)C)c(Cl)c2=O)cc1 | inactive | – |
| COc1cc(C(=O)Nc2ccc(-c3nnc(-c4ccco4)o3)cc2)cc(OC)c1OC | inactive | – |
| CCCCSc1nc(C)cc(NC(=S)Nc2ccc(OC)cc2)n1 | inactive | – |
| CC(=O)NCCNc1nc(-c2ccc(C(=O)N(C)C)cc2)nc2ccccc12 | inactive | – |
| COc1ccccc1-c1nc(NCc2ccccc2)c2ccccc2n1 | 1.58 µM (active) | – |
| CCc1cc2cc(C)c(C)cc2nc1SCC(=O)NNC(=O)c1ccco1 | inactive | – |
| Nc1ccc(Oc2ccc3nc(-c4ccccc4)c(-c4ccc([N+](=O)[O-])cc4)nc3c2)cc1 | inactive | – |
| Cc1cccc(NC(=O)CC2Nc3cccc4cccc(c34)NC2=O)c1 (configuration not stated) | 14.1 µM (active) | – |
| C[n+]1ccccc1/C=N\O | inactive | – |
| O=C(Cn1ccc([N+](=O)[O-])n1)NCc1cccs1 | inactive | – |
| Cc1nc(SCC(=O)NCCc2ccccc2)c2oc3ccccc3c2n1 | inactive | – |
| CCCCCNCc1cccc(Br)c1 | 2 µM (active) | – |
| O=C1C(=O)c2ccccc2C(O)=C1C(CCc1ccccc1)C1=C(O)c2ccccc2C(=O)C1=O | – | -9.56% [at 11.4 µM] (inactive) |

| SMILES | AC50 | activity, negative = inhibition |
| --- | --- | --- |
| CCCn1c(=O)c2[nH]c(-c3ccccc3)nc2n(CCC)c1=O | inactive | – |
| COc1ccc(N2CCN(C(=O)CSc3nnc4c5cc(C)ccc5n(C)c4n3)CC2)cc1 | inactive | – |
| COc1ccc(C(=O)Nc2cccc(/C(C)=N/NC(=O)c3ccc([N+](=O)[O-])cc3)c2)cc1OC | inactive | – |
| Cc1cc(C)c2nc(-c3ccccn3)cc(C(=O)Nc3ccc(S(=O)(=O)Nc4cc(C)on4)cc3)c2c1 | inactive | – |
| Oc1ccc(Cn2c(-c3ccc(O)cc3)nc3ccccc32)cc1 | – | 1.43% [at 11.4 µM] (inactive) |
| CCCn1nc2cc(C(=O)NCc3ccccc3OC)ccc2c1OCC | inactive | – |
| COc1ccccc1/C=C/C=N/N1CCN(Cc2cccc3ccccc23)CC1 | 7.94 µM (active) | – |
| NS(=O)(=O)c1ccc(NCc2nc3ccccc3[nH]2)cc1 | – | -10.2% [at 11.4 µM] (inactive) |
| CC(=O)N1N=C(c2cccc([N+](=O)[O-])c2)OC1c1ccc(Cl)cc1Cl (configuration not stated) | inactive | – |
| CCOc1ccc(N2C(=O)CN=C2Nc2ccccc2F)cc1 | inactive | – |
| O=C(CCN1CCN(CC(=O)Nc2ccccc2Cl)CC1)Nc1ccccc1F | 1.26 µM (active) | – |
| CS(=O)(=O)Nc1cccc(-c2nccc(-n3ccnc3)n2)c1 | 12.6 µM (active) | – |
| CC1(C)OCC([C@H](O)C2=CCCCC2=O)CO1 | – | 9.36% [at 11.4 µM] (inactive) |
| Clc1ccccc1-c1cncnc1NCc1cccs1 | 10 µM (active) | – |
| C=CC[C@@H]1C=C[C@H](O/N=C(\C)CCN2CCc3nc(-c4ccccc4)c(-c4ccccc4)cc3C2)[C@H](CO)O1 | – | 0.49% [at 11.4 µM] (inactive) |
| Cc1ccc(C(=O)c2c[nH]c(C(=O)NCCCN3CCOCC3)c2)cc1 | inactive | – |
| CNc1nc(-c2c(C)noc2C)nc2ccccc12 | inactive | – |
| CC1=CC(C)(C)Nc2ccc(CSc3ccccc3)cc21 | 0.631 µM (active) | – |
| Cc1cc2ccccc2n1CCNC(=O)c1ccccc1 | 2.51 µM (active) | – |
| CCCn1c(-c2ccccc2)nc2c(=O)n(C)c(=O)[nH]c21 | inactive | – |
| CCOC(=O)CC(=O)CSc1nc(-c2ccccc2)cc(-c2ccc(Cl)cc2)c1C#N | inactive | – |

| SMILES | AC50 | activity, negative = inhibition |
| --- | --- | --- |
| COC(=O)N1CCC[C@@]2(CCN(C(=O)Nc3ccccc3)C2)C1 | inactive | – |
| Cc1cc(N2CCOCC2)ccc1/C=C1\SC(=O)N(C(C)C)C1=O | inactive | – |
| CN(C)c1ccc(-c2cc(-n3ccnc3)ncn2)cc1 | 7.94 µM (active) | – |
| O=C1c2ccc3c4c(ccc(c24)C(=O)N1c1ccc2ccccc2c1)CC3 | inactive | – |
| COc1cccc(Cn2c(=O)c(-c3ccccc3)nc3cnc(N4CCN(C)CC4)nc32)c1 | inactive | – |
| COC(=O)[C@@]1(Cc2ccc(F)cc2)[C@H]2c3cc(C(=O)N4CCCC4)n(CCc4ccc(OC)c(Br)c4)c3C[C@H]2CN1C(=O)c1ccccc1 | inactive | – |
| CCOc1ccc2[nH]c(=O)c(CN(CCc3ccccc3)C(=O)N3CCOCC3)cc2c1 | inactive | – |
| COc1ccccc1COC(=O)Nc1c(C)nn(C)c1Cl | inactive | – |
| CCCCN1C(=O)CC(Sc2ccccc2C(=O)O)C1=O (configuration not stated) | inactive | – |
| COc1ccc2nc(SCC(=O)Nc3ccc4c(c3)OCCO4)[nH]c2c1 | inactive | – |
| NNC(=O)CCc1ccc2ccc3ccccc3c2c1 | 1.58 µM (active) | – |
| Cc1cc(-c2cccc([N+](=O)[O-])c2)nc2ccc3ccccc3c12 | inactive | – |
| N=C(N)SCc1cccc(-c2nc3ccccc3c(=O)o2)c1 | – | 6.52% [at 11.4 µM] (inactive) |
| O=C(NCCCN1CCc2ccccc2C1)Nc1ccc(Cl)cc1 | 3.55 µM (active) | – |
| CCN(CC)S(=O)(=O)c1cc(C(=O)Nc2ccncc2)ccc1Cl | 2.24 µM (active) | – |
| C[C@@]12CCC(=O)C=C1CC[C@H]1[C@H]3CC[C@](O)(C(=O)CO)[C@]3(C)CC(=O)[C@@H]12 | – | -2.72% [at 25.6 µM] (inactive) |
| Cc1cc(C)c(C#N)c(OCC(=O)c2ccc(Br)cc2)n1 | inactive | – |
| CCOCCCN1CC(C(=O)NCCc2ccc(C)cc2)CC1=O (configuration not stated) | 3.55 µM (active) | – |
| N#CC1=C(N)OC2=C(C(=O)CCC2)C12CCC1(CC2)OCCO1 | inactive | – |
| CN(Cc1ccco1)c1ncncc1-c1ccc2c(c1)OCO2 | 1.26 µM (active) | – |
